# Assay results as given in PubChem BioAssay (NCATS).
# Inconclusive results are not listed. Where a call stands in place of a potency, no number is given. Activity calls are given as the source filed them. The call rests on the fitted dose curve; in most records, active means well fitted inhibition curve with a large enough effect; inconclusive means small, poorly fitted or top-dose-only effect; inactive means flat fitted curve, though single readings scatter.
# Experiments:
# Test in all cases: qHTS profiling for inhibitors of Plasmodium falciparum proliferation (AID 504749); further: nearly all actives have a fitted effect of over 60% in size
# Conditions in all cases: P. falciparum in erythrocytes, SYBR Green DNA, 72 h; series mostly up to 28.7 µM
# CP315 = system: CP315
# Procedure, shortened: (§1)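 SYBR Green fluorescence (ex 485 nm, em 535 nm) reports parasite DNA after 72 h compound exposure of infected red cells at 0.3% parasitemia, 2.5% hematocrit; signal normalized to 0.29 uM artemisinin and vehicle wells.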
# CP329 = system: CP329
# Procedure, shortened: as §1
# DIV14 = system: DIV14
# Procedure, shortened: as §1
# DIV17 = system: DIV17
# Procedure, shortened: as §1
# FAB9 = system: FAB9
# Procedure, shortened: as §1
# HB3 = system: HB3
# Procedure, shortened: as §1
# ICS = system: ICS
# Procedure, shortened: as §1
# JCK = system: JCK
# Procedure, shortened: as §1
# CP269 = system: CP269
# Procedure, shortened: as §1
# CP286 = system: CP286
# Procedure, shortened: as §1
# CP291 = system: CP291
# Procedure, shortened: as §1
# CP297 = system: CP297
# Procedure, shortened: as §1
# CP305 = system: CP305
# Procedure, shortened: as §1
# CP325 = system: CP325
# Procedure, shortened: as §1
# CP335 = system: CP335
# Procedure, shortened: as §1
# DFO2036 = system: DFO2036
# Procedure, shortened: as §1
# DIV30 = system: DIV30
# Procedure, shortened: as §1
# Dd2 = system: Dd2
# Procedure, shortened: as §1
# ECU = system: ECU
# Procedure, shortened: as §1
# GB4 = system: GB4
# Procedure, shortened: as §1
# Potency means the concentration at half of the fitted maximal effect.
SMILES,outcome (CP315),outcome (CP329),Potency (DIV14),Potency (DIV17),outcome (FAB9),Potency (HB3),Potency (ICS),outcome (JCK),outcome (CP269),outcome (CP286),outcome (CP291),outcome (CP297),outcome (CP305),Potency (CP325),Potency (CP335),Potency (DFO2036),outcome (DIV30),Potency (Dd2),Potency (ECU),Potency (GB4)
CN1C2CCC1CC(OC(c1ccccc1)c1ccccc1)C2 (stereo unspecified),inactive,inactive,4.78 µM (active),3.01 µM (active),inactive,inactive,0.178 µM (active),inactive,–,–,–,–,–,–,–,–,–,–,–,–
CC(O)C(O)[C@H]1CNc2nc(N)[nH]c(=O)c2N1 (stereo partly specified),inactive,inactive,inactive,inactive,inactive,inactive,inactive,inactive,inactive,inactive,inactive,inactive,inactive,inactive,inactive,inactive,inactive,inactive,inactive,inactive
CCCCCCCCCCCCCCC[C@H](O)[C@H](N)CO,inactive,inactive,inactive,inactive,inactive,inactive,–,inactive,inactive,inactive,inactive,inactive,inactive,inactive,inactive,inactive,inactive,–,inactive,inactive
CCCCCCCCCCCCCCCCCCOC[C@H](COP(=O)([O-])OCC[N+](C)(C)C)OC,inactive,inactive,inactive,inactive,inactive,inactive,inactive,inactive,inactive,inactive,inactive,inactive,inactive,inactive,inactive,inactive,inactive,inactive,inactive,inactive
CC(C)NC[C@H](O)COc1ccc(CC(N)=O)cc1,inactive,inactive,inactive,inactive,inactive,inactive,inactive,inactive,inactive,inactive,inactive,–,inactive,inactive,inactive,inactive,inactive,inactive,inactive,inactive
c1ccc(C2CN3CCSC3=N2)cc1 (stereo unspecified),inactive,–,2.69 µM (active),3.01 µM (active),–,3.16 µM (active),1.26 µM (active),–,–,–,–,–,–,16.9 µM (active),5.36 µM (active),6.31 µM (active),–,3.98 µM (active),8.91 µM (active),8.49 µM (active)
